# Measured values taken from PubChem BioAssay (NCI).
# Compounds without any hit were thinned out: in the full panel of roughly 83,000, 20% have a hit.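 Step 1: grow cells in 96-well plates. Step 2: add test compound at a single concentration. Step 3: incubate 48 h. Step 4: record percent growth.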 Values without a mark were called inactive. Activity calls are given as the source filed them. Rule for the calls: active = growth percent below 10; inactive = the rest.
# How the values were obtained:
# Assay in all cases: NCI-60 one-dose screen, 48 h (100 = growth as untreated, 0 = no growth, -100 = all killed)
# Settings in all cases: 10 µM unless noted
# NCI-H23 lung = tested on: NCI-H23 lung
# NCI-H226 lung = tested on: NCI-H226 lung
# NCI-H322M lung = tested on: NCI-H322M lung
# HOP-62 NSCLC = tested on: HOP-62 NSCLC
# NCI-H460 lung = tested on: NCI-H460 lung
# HOP-92 NSCLC = tested on: HOP-92 NSCLC
# NCI-H522 lung = tested on: NCI-H522 lung
# A549/ATCC NSCLC = tested on: A549/ATCC NSCLC
# 786-0 renal = tested on: 786-0 renal
# COLO 205 colon = tested on: COLO 205 colon
Structure (SMILES),growth (NCI-H23 lung),growth (NCI-H226 lung),growth (NCI-H322M lung),growth (HOP-62 NSCLC),growth (NCI-H460 lung),growth (HOP-92 NSCLC),growth (NCI-H522 lung),growth (A549/ATCC NSCLC),growth (786-0 renal),growth (COLO 205 colon)
COc1ccc(NC(=O)c2ccc(Cl)cc2Cl)cc1,85.3%,105%,103%,107%,97.8%,104%,97.1%,96.5%,93%,101%
CN1CC(c2ccccc2)C(C(=O)c2ccc(Br)cc2)C12C(=O)Nc1ccccc12 (stereo not given),96.2%,90.5%,103%,94.8%,99.4%,86.3%,83%,92.2%,97.8%,112%
O=C(NC1CCCCCC1)c1ccc2c(=O)n3c(nc2c1)CCCCC3,97.7%,106%,90.7%,99.2%,101%,84.6%,103%,97%,106%,102%
Cn1ccnc1C(=O)/C=C/c1ccc(C(=O)Nc2c(F)c(F)c(F)c(F)c2F)cc1,-28.5% (active),13%,6.92% (active),1.97% (active),-41% (active),49.7%,4.29% (active),6.57% (active),-34.6% (active),-24.2% (active)
Cc1ccc2c(c1)CC(O)CC1C(=O)N(CCO)CC(=O)N21 (stereo not given),99.3%,95.9%,105%,101%,109%,124%,82.5%,76.6%,104%,110%
c1ccc(-c2nc(N3CCNCC3)c3oc(-c4ccccc4)nc3n2)cc1,-66.8% (active),-41.6% (active),-95.1% (active),-67.9% (active),-81.1% (active),-53.1% (active),-28.3% (active),-44.8% (active),-74.1% (active),-39.7% (active)
COc1cc(/C=C2\C(=O)N(CCOc3cc(O)c4c(=O)cc(-c5ccccc5)oc4c3)c3ccccc32)cc(OC)c1O,77.6%,90.4%,90.7%,68.7%,66.1%,80.5%,60.1%,85%,75.6%,93.3%
COc1ccc2c(c1)C(c1c[nH]c3ccccc13)(c1c[nH]c3ccccc13)CCO2,53.3%,64.1%,66.1%,49.1%,47.4%,35.6%,6.18% (active),24.1%,58.8%,39.9%
Cc1cc(=O)oc2cc(Oc3nc(-c4ccccc4)cn4c(-c5ccccc5)cnc34)ccc12,62.4%,44.6%,86%,68.7%,64%,22.4%,47.1%,56.1%,67.3%,70.5%
N#CC1=C(N)Oc2c(ccc3ccccc23)C1c1cc2ccccc2n2nnnc12 (stereo not given),36.6%,53.6%,34%,24.6%,11.3%,49.2%,12.3%,33.4%,13.4%,48.4%
C=CCNc1nc(O)c(/C=C2\C=Nc3ncccc32)s1,6.83% (active),10.7%,10.2%,-10.8% (active),2.18% (active),-1.86% (active),-5.27% (active),13.2%,4.4% (active),-20.1% (active)
O=C(Nc1ccc2c(c1)-c1ccccc1C2)C1CC(=O)N(c2ccc3c(c2)OCO3)C1 (stereo not given),51.6% [50 µM],30.2% [50 µM],55.9% [50 µM],70.7% [50 µM],32.9% [50 µM],65% [50 µM],77.5% [50 µM],66.7% [50 µM],30.9% [50 µM],86.2% [50 µM]
COc1ccccc1NC(=O)n1c(=O)cc(C)c2ccc(O)cc21,102%,93.5%,103%,102%,111%,88.9%,96.2%,105%,115%,110%
CCN1C(=O)N(CC)C2C1NN=c1s/c(=C3\C(=O)N(C)c4ccccc43)c(=O)n12 (stereo not given),37%,96.7%,48.4%,29.8%,6.21% (active),56.8%,21.7%,35.1%,36.9%,8.01% (active)
CNC1=C(Br)C(=O)c2c(C(=O)OC)c(C)nc(C)c2C1=O,31.8%,86.3%,81.5%,99.9%,30.4%,104%,64.3%,58.1%,102%,30.9%
O=C(CN1C(=O)NC2NC(=O)NC21)N/N=C/c1cccc([N+](=O)[O-])c1 (stereo not given),104%,94%,108%,107%,107%,123%,97.3%,112%,106%,122%
CC1=C2[C@@H](CC1)[C@]1(C)O[C@@](C(C)C)(C[C@H]1OC(=O)CO)[C@H]2OC(=O)CCCc1ccccc1,81.4%,61.4%,90%,39.5%,68%,37.4%,45.1%,58.4%,79.2%,55.1%
COc1ccc(Nc2nc(Nc3cc(C)[nH]n3)c3cc(OC)c(OC)cc3n2)cc1,-74.7% [20 µM] (active),-47.2% [20 µM] (active),-100% [20 µM] (active),-73.3% [20 µM] (active),-75.9% [20 µM] (active),-84.6% [20 µM] (active),-39.1% [20 µM] (active),-61.2% [20 µM] (active),-83.3% [20 µM] (active),-61% [20 µM] (active)
COc1ccc(CNc2c3ccccc3nc3ccccc23)cc1OC,15.1%,27.9%,29.8%,34.5%,6.17% (active),-9.67% (active),18.2%,16.3%,25.4%,5.3% (active)
Oc1cccc2c1NCCC2,13.6%,32.8%,38.3%,25.1%,5.35% (active),-16.6% (active),-2.3% (active),12.9%,26.6%,38.6%
COc1cc2c(c(OC)c1OC)CCC(c1cccc(C(=O)Nc3ccccc3Br)c1)O2 (stereo not given),97.2%,92.3%,94.9%,92.3%,104%,66.3%,80.1%,81.2%,76.2%,90.5%
